# Inconclusive results are not listed. Activity calls are given as the source filed them.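 Rule for the calls, unless noted: active = percent response above a set limit, the screen-wide mean plus 3 SD (cut at about 130% in these data); inactive = the rest.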
# Tests used:
# [1] = rapamycin-like changes in RPL19A-GFP expression – cell-based, S. cerevisiae, multiplex flow cytometry, primary screen (AID 1862; in the data active = percent of DMSO control GFP below about 86%;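 note: lower values mimic rapamycin by blocking the RPL19A rise seen in DMSO cells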); settings: S. cerevisiae RPL19A-GFP strain, flow cytometry fluorescence, 3 h; at 10 µM; stronger effect = lower value
# [2] = TOR pathway GLN3 branch reporter MEP2-GFP changes – S. cerevisiae, multiplex flow cytometry, primary screen (AID 1867;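 active = GFP response, as percent of the DMSO control, above the screen-wide mean plus 3 SD, about 139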;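 note: median GFP channel fluorescence of barcode-gated MEP2-GFP cells measured by flow cytometry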); settings: S. cerevisiae MEP2-GFP strain, 3 h, at 10 µM, stronger effect = higher value, 100% means same as DMSO wells
# [3] = TOR pathway RTG branch CIT2 reporter changes – S. cerevisiae, GFP fusion, multiplex flow cytometry, primary screen (AID 1870);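 note: barcoded CIT2-GFP strain pooled with four other GFP strains with rapamycin as positive control; median GFP fluorescence per well over plate mean of DMSO wells so 100% = DMSO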; settings: S. cerevisiae CIT2-GFP expression, 3 h, at 10 µM, stronger effect = higher value
# [4] = TOR pathway LAP4-GFP level changes – S. cerevisiae, multiplex flow cytometry, primary screen (AID 1873;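 active = GFP signal, as percent of the solvent control, above the screen mean plus 3 SD, about 149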); settings: S. cerevisiae LAP4-GFP expression, 3 h, at 10 µM, stronger effect = higher value
# [5] = yeast AGP1-GFP level changes, GLN3 branch – cell-based, multiplex flow cytometry, S. cerevisiae, primary screen (AID 1887;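 active = GFP signal above the screen-wide mean plus 3 SD, that is over about 124.5% of the solvent control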;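 note: AGP1-GFP fusion strain of S. cerevisiae within a five-strain barcoded multiplex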); settings: 3 h, at 10 µM, stronger effect = higher value
# [6] = reduced mouse 2C T cell binding to pMHC/ICAM-1 vesicles – MLPCN validation set, flow cytometry, LFA-1/ICAM-1 modulator project, pilot screen (AID 2523;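 active = response below a set limit, under 55% cells CD8-positive and vesicle-bound, and CD8 cells' 90th-percentile brightness under 279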;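 for vesicle binding response: mean PE anti-B7-1 fluorescence of CD8+ cells relative to row control; 100% = QL9-loaded vesicles with DMSO vehicle in the same plate row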); settings: 2C mouse CD8+ T cells, at 7 µM, stronger effect = lower value; double positive events: measured here: CD8+/vesicle+ event percentage
# [7] = target: Integrin beta-1 (Homo sapiens) + Integrin alpha-4 (Homo sapiens) (UniProt P13612+P05556); test: alpha4beta1 integrin LIBS antibody binding reduction – U937 cells, HUTS-21 mAb, flow cytometry, validation set, VLA-4 allosteric modulator project, pilot screen (AID 2674;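 active = inhibition above 50%, about 3 SD of the validation set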;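 note: antibody binding induced by the VLA-4 ligand LDV present at three times its Kd; 0% = LDV ligand with antibody and no compound and 100% = antibody without LDV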); settings: HUTS-21 LIBS mAb binding, at 6.7 µM, stronger effect = higher value, binding induced by LDV ligand
# Sequence of Integrin beta-1 (Homo sapiens) + Integrin alpha-4 (Homo sapiens) (P05556 whole entry, looked up): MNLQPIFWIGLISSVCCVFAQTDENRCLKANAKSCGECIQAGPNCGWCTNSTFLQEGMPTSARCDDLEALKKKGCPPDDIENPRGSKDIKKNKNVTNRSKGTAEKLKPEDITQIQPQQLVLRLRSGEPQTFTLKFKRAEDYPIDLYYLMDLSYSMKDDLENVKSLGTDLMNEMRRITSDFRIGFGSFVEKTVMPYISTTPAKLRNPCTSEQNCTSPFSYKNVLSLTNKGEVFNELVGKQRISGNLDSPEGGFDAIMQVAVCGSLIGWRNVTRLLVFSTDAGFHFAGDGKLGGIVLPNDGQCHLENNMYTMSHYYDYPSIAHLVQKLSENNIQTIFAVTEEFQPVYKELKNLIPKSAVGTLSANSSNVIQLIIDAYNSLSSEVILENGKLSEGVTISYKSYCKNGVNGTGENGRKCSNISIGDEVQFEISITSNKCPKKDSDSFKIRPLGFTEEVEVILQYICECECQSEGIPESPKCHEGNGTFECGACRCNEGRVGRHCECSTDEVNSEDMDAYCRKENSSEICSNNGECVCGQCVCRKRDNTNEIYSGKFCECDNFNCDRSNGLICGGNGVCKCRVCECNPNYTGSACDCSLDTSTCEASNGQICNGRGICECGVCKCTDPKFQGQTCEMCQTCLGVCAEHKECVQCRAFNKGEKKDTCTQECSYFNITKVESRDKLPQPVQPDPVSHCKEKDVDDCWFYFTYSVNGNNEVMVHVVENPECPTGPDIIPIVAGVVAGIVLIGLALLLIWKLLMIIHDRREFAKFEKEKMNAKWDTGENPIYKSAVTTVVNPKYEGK
# Sequence of Integrin beta-1 (Homo sapiens) + Integrin alpha-4 (Homo sapiens) (P13612 whole entry, looked up): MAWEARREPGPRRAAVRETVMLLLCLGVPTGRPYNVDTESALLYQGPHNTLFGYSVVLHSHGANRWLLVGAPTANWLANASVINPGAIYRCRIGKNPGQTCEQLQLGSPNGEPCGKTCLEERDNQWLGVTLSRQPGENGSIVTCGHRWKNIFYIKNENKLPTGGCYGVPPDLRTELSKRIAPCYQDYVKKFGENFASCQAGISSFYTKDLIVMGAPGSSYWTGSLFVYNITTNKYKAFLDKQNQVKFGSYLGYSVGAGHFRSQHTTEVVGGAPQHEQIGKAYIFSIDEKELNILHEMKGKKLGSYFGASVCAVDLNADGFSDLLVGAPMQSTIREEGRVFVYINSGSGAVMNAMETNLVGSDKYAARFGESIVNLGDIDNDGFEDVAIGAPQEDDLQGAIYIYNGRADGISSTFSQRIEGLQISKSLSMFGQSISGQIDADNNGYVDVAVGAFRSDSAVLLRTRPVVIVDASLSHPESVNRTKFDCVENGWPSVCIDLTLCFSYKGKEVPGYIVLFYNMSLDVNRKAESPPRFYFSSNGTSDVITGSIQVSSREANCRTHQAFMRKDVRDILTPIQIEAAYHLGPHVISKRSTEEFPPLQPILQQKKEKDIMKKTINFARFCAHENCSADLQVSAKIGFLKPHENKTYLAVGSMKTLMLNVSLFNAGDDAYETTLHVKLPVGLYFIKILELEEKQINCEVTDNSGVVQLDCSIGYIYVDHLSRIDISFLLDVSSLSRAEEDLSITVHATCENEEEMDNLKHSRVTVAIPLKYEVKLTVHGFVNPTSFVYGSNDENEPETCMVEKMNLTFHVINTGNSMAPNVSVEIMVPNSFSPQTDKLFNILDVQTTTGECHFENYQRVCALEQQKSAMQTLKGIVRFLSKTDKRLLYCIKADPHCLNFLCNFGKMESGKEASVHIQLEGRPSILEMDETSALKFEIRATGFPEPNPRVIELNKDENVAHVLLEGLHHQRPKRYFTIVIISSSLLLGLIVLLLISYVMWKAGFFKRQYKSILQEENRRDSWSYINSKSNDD
# [8] = calorie-restriction mimetic ROS inhibitors, yeast – validation compound set, pilot screen (AID 2706;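 active = superoxide response below 65% of plate, a cut near 3 SD across the whole screen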;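 note: yeast exposed to compound for one week at 30 degrees C before staining; 100% = mean of all compound wells on the same plate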); settings: S. cerevisiae aging, superoxide DHE fluorescence; at 10 µM; stronger effect = lower value
# [9] = target: Beta-adrenergic receptor kinase 1 (Homo sapiens) (UniProt P25098); test: GRK2 binders displacing RNA aptamer, biochemical, validation, human GRK2, bead flow cytometry (AID 488806;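 active = aptamer binding inhibition above 30%, about 3 SD of noise from non-fluorescent compounds; inactive = inhibition at or below 30%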); settings: bead-bound GRK2, FAM-aptamer displacement, at 10 µM, stronger effect = higher value
# Sequence of Beta-adrenergic receptor kinase 1 (Homo sapiens) (P25098 whole entry, looked up): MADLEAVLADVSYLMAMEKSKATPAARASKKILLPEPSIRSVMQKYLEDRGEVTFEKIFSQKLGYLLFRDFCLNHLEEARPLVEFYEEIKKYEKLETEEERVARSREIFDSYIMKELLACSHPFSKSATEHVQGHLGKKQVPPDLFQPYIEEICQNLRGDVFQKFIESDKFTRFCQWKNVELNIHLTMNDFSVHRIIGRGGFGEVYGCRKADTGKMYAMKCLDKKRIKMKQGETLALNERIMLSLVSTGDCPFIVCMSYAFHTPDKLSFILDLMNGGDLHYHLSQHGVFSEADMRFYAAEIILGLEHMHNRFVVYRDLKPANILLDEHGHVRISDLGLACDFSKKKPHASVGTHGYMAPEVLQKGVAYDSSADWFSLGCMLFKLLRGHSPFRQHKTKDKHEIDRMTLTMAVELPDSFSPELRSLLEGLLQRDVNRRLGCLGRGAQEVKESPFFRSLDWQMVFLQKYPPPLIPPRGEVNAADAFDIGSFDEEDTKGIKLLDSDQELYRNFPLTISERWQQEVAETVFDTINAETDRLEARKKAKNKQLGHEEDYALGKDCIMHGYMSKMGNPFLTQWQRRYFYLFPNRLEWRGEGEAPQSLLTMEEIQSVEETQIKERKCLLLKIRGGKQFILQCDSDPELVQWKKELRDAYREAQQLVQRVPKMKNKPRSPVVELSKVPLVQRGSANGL
# [10] = target: Beta-2 adrenergic receptor (Homo sapiens) (UniProt P07550); test: agonist-induced loss of surface beta2AR – cell-based, FAP fluorogen, flow cytometry, validation set, pilot screen (AID 504459;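 active = percent response above 42, roughly 3 SD of non-fluorescent test compounds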;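 note: agonist-driven loss of surface beta2AR via internalization measured by FAP dye flow cytometry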); settings: Am2.2-beta2AR cells, at 10 µM, stronger effect = higher value
# Sequence of Beta-2 adrenergic receptor (Homo sapiens) (P07550 whole entry, looked up): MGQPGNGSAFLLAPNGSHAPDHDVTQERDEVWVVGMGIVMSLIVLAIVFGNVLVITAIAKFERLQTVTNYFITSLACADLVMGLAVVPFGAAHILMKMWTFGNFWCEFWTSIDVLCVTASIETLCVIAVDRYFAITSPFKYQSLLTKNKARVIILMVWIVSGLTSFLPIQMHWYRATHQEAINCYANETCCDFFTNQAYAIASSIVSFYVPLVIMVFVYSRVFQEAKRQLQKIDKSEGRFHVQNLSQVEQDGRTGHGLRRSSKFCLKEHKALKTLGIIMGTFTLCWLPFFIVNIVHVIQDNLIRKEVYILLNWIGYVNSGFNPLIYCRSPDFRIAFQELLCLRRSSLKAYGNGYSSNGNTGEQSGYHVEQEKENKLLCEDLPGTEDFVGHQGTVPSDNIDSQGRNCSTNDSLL
# [11] = target: AP-2 complex subunit beta (Homo sapiens) (UniProt P63010); test: beta-arrestin/AP2 interaction blockers – biochemical, validation set, GST-AP2 beads, flow cytometry, pilot screen (AID 504541;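 active = inhibition above 54%, about 3 SD of non-fluorescent compounds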;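 note: AP2 carries R879A mutation and is captured from E. coli lysate; bead-bound FITC arrestin peptide fluorescence measuring arrestin peptide binding to AP2; 0% = DMSO wells and 100% = excess unlabeled arrestin peptide control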); settings: FITC arrestin peptide, at 10 µM, stronger effect = higher value, AP2 beta2 appendage fragment, R879A mutant
# Sequence of AP-2 complex subunit beta (Homo sapiens) (P63010 whole entry, looked up, the tested form may be a part, one chain of several): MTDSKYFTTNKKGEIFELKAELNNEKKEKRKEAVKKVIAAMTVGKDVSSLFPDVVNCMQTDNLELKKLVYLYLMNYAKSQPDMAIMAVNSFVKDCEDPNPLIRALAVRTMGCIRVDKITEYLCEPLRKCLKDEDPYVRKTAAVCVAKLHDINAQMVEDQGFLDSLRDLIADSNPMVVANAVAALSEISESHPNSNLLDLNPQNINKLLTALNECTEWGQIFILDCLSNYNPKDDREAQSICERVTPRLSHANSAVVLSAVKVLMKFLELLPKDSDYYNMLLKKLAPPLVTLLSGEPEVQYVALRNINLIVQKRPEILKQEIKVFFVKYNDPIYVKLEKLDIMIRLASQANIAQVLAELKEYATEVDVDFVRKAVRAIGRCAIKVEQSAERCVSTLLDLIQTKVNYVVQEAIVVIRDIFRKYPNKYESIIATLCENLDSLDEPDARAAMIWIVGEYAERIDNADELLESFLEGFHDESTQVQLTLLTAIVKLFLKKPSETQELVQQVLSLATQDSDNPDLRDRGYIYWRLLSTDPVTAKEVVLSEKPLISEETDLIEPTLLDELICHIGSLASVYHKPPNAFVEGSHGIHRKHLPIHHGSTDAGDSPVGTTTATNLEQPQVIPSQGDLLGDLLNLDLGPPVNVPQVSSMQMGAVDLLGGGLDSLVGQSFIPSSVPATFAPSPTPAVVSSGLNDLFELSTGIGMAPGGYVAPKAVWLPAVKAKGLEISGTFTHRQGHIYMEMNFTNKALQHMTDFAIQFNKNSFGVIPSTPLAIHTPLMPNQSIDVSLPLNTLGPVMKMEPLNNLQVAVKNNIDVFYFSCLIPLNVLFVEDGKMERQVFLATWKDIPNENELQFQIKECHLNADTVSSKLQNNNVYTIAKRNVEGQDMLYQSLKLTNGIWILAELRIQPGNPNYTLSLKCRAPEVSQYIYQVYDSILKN
# [12] = cytosolic pH regulators acting via V-ATPase – S. cerevisiae, pHLuorin, HTS validation (AID 504600; in the data active = response above about 15%;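 note: plate controls were DMSO for no effect and reference compound for full effect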); settings: V-ATPase proton transport, at 10 µM, stronger effect = higher value
# [13] = test system: anti-desmoglein-3 scFv antibody binding to human DSG3; test: blockers of pathogenic pemphigus antibody–desmoglein-3 binding – biochemical, validation compound set, bead-based, flow cytometry, pilot screen (AID 588368;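 active = binding below the plate cutoff, the plate median minus 3 SD, with a reading above zero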;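 note: signal is the median channel fluorescence of bead-bound GFP antibody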); settings: Protein G beads, DSG3-Fc, scFv-GFP binding, at 10 µM, stronger effect = lower value
# [14] = Nile Red efflux blockade in pump-expressing yeast – validation compound set, multiplex, phenotypic, pilot screen (AID 588506;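 active = efflux inhibition above 0.42, the validation set average plus 4 SD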;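 note: Nile Red retained in cells so higher fluorescence means more efflux inhibition; 0 = negative control wells and 1 = enniatin B 25 µM full block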); settings: S. cerevisiae pump-expressing triplex, Nile Red efflux flow cytometry; at 10 µM; stronger effect = higher value; the pumps come from Candida albicans
# [15] = target: ATP-binding cassette sub-family B member 6 (Homo sapiens) (UniProt Q9NP58); test: blockers of ABCB6-driven porphyrin uptake – K562-ABCB6 cells, flow cytometry, validation set, pilot screen (AID 588550;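 active = inhibition above the screen-wide mean plus 3 SD, about 51%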;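 note: 0% = DMSO wells and 100% = benzethonium chloride 70 µM positive control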); settings: K562-ABCB6 porphyrin accumulation, 1 h, at 10 µM, stronger effect = higher value
# Sequence of ATP-binding cassette sub-family B member 6 (Homo sapiens) (Q9NP58 whole entry, looked up): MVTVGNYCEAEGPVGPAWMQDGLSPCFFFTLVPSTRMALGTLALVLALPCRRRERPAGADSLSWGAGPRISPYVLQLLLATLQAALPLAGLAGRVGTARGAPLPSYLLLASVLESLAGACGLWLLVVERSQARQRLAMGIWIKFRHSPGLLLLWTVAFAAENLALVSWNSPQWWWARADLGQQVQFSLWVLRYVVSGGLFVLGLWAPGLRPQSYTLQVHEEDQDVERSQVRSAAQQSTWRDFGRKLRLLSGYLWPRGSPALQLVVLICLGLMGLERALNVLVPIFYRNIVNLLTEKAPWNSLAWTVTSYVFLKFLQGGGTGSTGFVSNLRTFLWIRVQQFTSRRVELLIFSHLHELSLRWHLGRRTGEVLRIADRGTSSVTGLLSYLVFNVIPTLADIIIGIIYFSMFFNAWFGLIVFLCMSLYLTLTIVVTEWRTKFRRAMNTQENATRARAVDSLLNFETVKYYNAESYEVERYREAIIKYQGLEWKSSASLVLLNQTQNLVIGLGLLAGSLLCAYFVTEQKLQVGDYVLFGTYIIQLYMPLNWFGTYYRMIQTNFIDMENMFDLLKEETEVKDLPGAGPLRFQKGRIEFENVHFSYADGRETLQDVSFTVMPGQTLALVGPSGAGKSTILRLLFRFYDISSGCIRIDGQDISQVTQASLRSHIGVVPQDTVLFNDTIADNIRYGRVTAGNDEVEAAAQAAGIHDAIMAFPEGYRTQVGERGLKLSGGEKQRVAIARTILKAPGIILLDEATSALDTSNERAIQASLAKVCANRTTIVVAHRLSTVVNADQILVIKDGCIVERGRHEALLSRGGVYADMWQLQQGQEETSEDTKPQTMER
# [16] = AML differentiation inducers, ER-HoxA9 marrow cells – cell-based, GFP/MAC1 double positive, flow cytometry, validation set, primary screen (AID 588685;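 active = differentiation response of at least 50%, scaled between solvent and reference control, from cells with both markers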;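 note: compound exposure lasts four days before antibody staining and flow analysis; 0% = DMSO wells and 100% = 5 µM fulvestrant positive control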); settings: stronger effect = higher value, normalized: vehicle 0, fulvestrant 100
Structure (SMILES),percent of DMSO control GFP [1],GFP response vs DMSO [2],percent response of DMSO control [3],GFP response vs DMSO [4],"GFP response, % of DMSO [5]",double positive events [6] [%],vesicle binding response [6],inhibition [7],superoxide response (% of plate) [8],aptamer binding inhibition [9],response [10],inhibition [11],response [12],binding (% of control) [13],efflux inhibition (fraction of control) [14],inhibition [15],differentiation response [16]
CC1CCc2cc(F)cc3c(=O)c(C(=O)O)cn1c23 (stereo not drawn),99% (inactive),111% (inactive),95.4% (inactive),101% (inactive),96.5% (inactive),62.3,204% (inactive),-37.8% (inactive),101% (inactive),0% (inactive),-2.58% (inactive),10.9% (inactive),-2.27% (inactive),94% (inactive),-0.04 (inactive),-15% (inactive),-6.6% (inactive)
COc1ccc(CNC(=O)N[C@H](C(=O)O)C(C)C)cc1OC,92.6% (inactive),119% (inactive),111% (inactive),81.4% (inactive),89.8% (inactive),53.2,186% (inactive),-9.06% (inactive),112% (inactive),-5% (inactive),-4.83% (inactive),-15.3% (inactive),1.94% (inactive),98.1% (inactive),0.3 (inactive),3% (inactive),7.37% (inactive)
Cc1cc(Cl)cc2c1NC(=O)[C@]21[C@@H]2C(=O)N(Cc3ccccc3)C(=O)[C@@H]2[C@@H]2CCCN21,96.2% (inactive),95.7% (inactive),90.5% (inactive),102% (inactive),99.6% (inactive),63.7,154% (inactive),-232% (inactive),95.7% (inactive),6% (inactive),-4.55% (inactive),-2.45% (inactive),3.96% (inactive),104% (inactive),0.08 (inactive),-22% (inactive),-14.8% (inactive)
CC(=O)OC1c2c(ccc3ccc(=O)oc23)OC(C)(C)C1OC(=O)CC(C)C (stereo not drawn),103% (inactive),99.3% (inactive),104% (inactive),98% (inactive),94.2% (inactive),64.2,1500% (inactive),19.3% (inactive),90.3% (inactive),3% (inactive),-25.3% (inactive),1.97% (inactive),-1.96% (inactive),100% (inactive),0.24 (inactive),15% (inactive),-3.67% (inactive)
CN(C)CCC(c1ccccc1)c1ccccn1 (stereo not drawn),97.2% (inactive),130% (inactive),97.9% (inactive),83.6% (inactive),86.1% (inactive),64.9,139% (inactive),14.2% (inactive),93.1% (inactive),3% (inactive),-2.11% (inactive),-9.57% (inactive),-0.43% (inactive),97.8% (inactive),-0.35 (inactive),12% (inactive),8.19% (inactive)
CCCn1c(=O)c2[nH]c(C3CCCC3)nc2n(CCC)c1=O,92.6% (inactive),137% (inactive),102% (inactive),82.5% (inactive),88.7% (inactive),62.8,193% (inactive),0.64% (inactive),93.3% (inactive),4% (inactive),-5.24% (inactive),-0.16% (inactive),-6.35% (inactive),102% (inactive),-0.13 (inactive),7% (inactive),2.46% (inactive)
O=C(OCCNC(=O)c1ccc2ccccc2n1)c1ccc(F)cc1,103% (inactive),110% (inactive),97.8% (inactive),87.4% (inactive),88.9% (inactive),58.4,241% (inactive),2.66% (inactive),114% (inactive),0% (inactive),4.51% (inactive),2.3% (inactive),1.13% (inactive),99.2% (inactive),-0.04 (inactive),0% (inactive),8.06% (inactive)
COc1cccc(NC(=O)C2CC(=O)OC23CCOC(C)(C)C3)c1 (stereo not drawn),93.7% (inactive),137% (inactive),95.2% (inactive),80.9% (inactive),94.2% (inactive),58.3,24.9% (inactive),19.1% (inactive),88.5% (inactive),2% (inactive),-4.19% (inactive),0.76% (inactive),-0.08% (inactive),101% (inactive),-0.13 (inactive),9% (inactive),-2.46% (inactive)
CC12CCCCN1CCCc1c2[nH]c2ccccc12 (stereo not drawn),99.6% (inactive),105% (inactive),115% (inactive),82.8% (inactive),99.5% (inactive),61.3,149% (inactive),-22.2% (inactive),99.9% (inactive),-6% (inactive),8.33% (inactive),3.51% (inactive),0.15% (inactive),112% (inactive),-0.2 (inactive),-49% (inactive),11% (inactive)
C=CCn1c(N2CCCCCC2)nc2c1c(=O)n(C)c(=O)n2C,97.6% (inactive),97.6% (inactive),95.7% (inactive),104% (inactive),114% (inactive),63.5,220% (inactive),7.4% (inactive),112% (inactive),3% (inactive),-47.3% (inactive),-11.7% (inactive),0.52% (inactive),95.9% (inactive),0.17 (inactive),7% (inactive),-11.9% (inactive)
O=C(O)CCC(=O)c1ccc(-c2ccccc2)cc1,102% (inactive),102% (inactive),102% (inactive),125% (inactive),108% (inactive),65.4,245% (inactive),-9.13% (inactive),99.8% (inactive),-1% (inactive),11.2% (inactive),10.7% (inactive),-4.64% (inactive),103% (inactive),0.36 (inactive),0% (inactive),-11.9% (inactive)
O=c1[nH]c(=O)n([C@H]2C[C@H](O)[C@@H](CO)O2)cc1C(F)(F)F,103% (inactive),101% (inactive),97.8% (inactive),94% (inactive),94.8% (inactive),58.6,48.9% (inactive),-11.9% (inactive),108% (inactive),1% (inactive),-1.49% (inactive),13.9% (inactive),-1.8% (inactive),100% (inactive),0.02 (inactive),1% (inactive),-1.71% (inactive)
CCC(C(=O)OCCN(CC)CC)c1ccccc1 (stereo not drawn),101% (inactive),101% (inactive),98.2% (inactive),85.9% (inactive),99.1% (inactive),57.2,33.7% (inactive),2.55% (inactive),97.2% (inactive),5% (inactive),8.98% (inactive),19.7% (inactive),-2.47% (inactive),98.8% (inactive),0.26 (inactive),6% (inactive),14.9% (inactive)
O=C(O)c1cccnc1Nc1cccc(C(F)(F)F)c1,95.9% (inactive),130% (inactive),110% (inactive),83.6% (inactive),93.3% (inactive),63.3,214% (inactive),7.43% (inactive),98.6% (inactive),6% (inactive),6.98% (inactive),47.1% (inactive),-7.29% (inactive),102% (inactive),0.48 (active),15% (inactive),7.37% (inactive)
CN1CCCN=C1COC(=O)C(O)(c1ccccc1)C1CCCCC1 (stereo not drawn),103% (inactive),107% (inactive),93.1% (inactive),92.7% (inactive),96.5% (inactive),64,205% (inactive),7.85% (inactive),98.5% (inactive),6% (inactive),3.5% (inactive),12.1% (inactive),4.32% (inactive),91.9% (inactive),-0.14 (inactive),-5% (inactive),5.13% (inactive)
CCOc1ccc2ccccc2c1C(=O)N[C@@H]1C(=O)N2[C@@H]1SC(C)(C)[C@@H]2C(=O)O,101% (inactive),112% (inactive),93.1% (inactive),85.5% (inactive),97.5% (inactive),67.6,994% (inactive),-3.57% (inactive),108% (inactive),2% (inactive),1.55% (inactive),17.1% (inactive),0.05% (inactive),95.5% (inactive),0.14 (inactive),8% (inactive),11% (inactive)
CCOC(=O)C1=C(C)N[C@@]2(O)c3ccccc3C(=O)[C@@]12O,102% (inactive),106% (inactive),106% (inactive),92.2% (inactive),98.5% (inactive),65.1,254% (inactive),-7.25% (inactive),96.8% (inactive),1% (inactive),-1.07% (inactive),12.9% (inactive),13% (inactive),99.3% (inactive),-0.21 (inactive),6% (inactive),-21.6% (inactive)
COC(=O)c1ccccc1NC(=O)c1ccc(COc2ccc3c(c2)CCC3)cc1,99.6% (inactive),99.3% (inactive),90.8% (inactive),105% (inactive),94.8% (inactive),64.4,521% (inactive),7.85% (inactive),82.8% (inactive),5% (inactive),-3.71% (inactive),0.16% (inactive),-3.9% (inactive),98.9% (inactive),0.46 (active),-3% (inactive),1.22% (inactive)
CCOC(=O)c1ccc(N2C(=O)C(CC(=O)NC)N(CCc3ccc(OC)c(OC)c3)C2=S)cc1 (stereo not drawn),103% (inactive),99.9% (inactive),101% (inactive),104% (inactive),98.8% (inactive),59.4,248% (inactive),6.85% (inactive),113% (inactive),5% (inactive),5.49% (inactive),-11.1% (inactive),0.17% (inactive),103% (inactive),0.26 (inactive),4% (inactive),-1.12% (inactive)

# — PubChem BioAssay
